# Results from the supplement of paper PMC3334620.
# In all, about 33,000 sequences were measured (“E-score (-0.5 to 0.5)”: median about -0.043, highest 2% from about 0.37 on). This is one part of a sample in which the highest values are shown more often than they occur.
# Target: T1, Upc2 (UniProt Q12151)
# T1 sequence: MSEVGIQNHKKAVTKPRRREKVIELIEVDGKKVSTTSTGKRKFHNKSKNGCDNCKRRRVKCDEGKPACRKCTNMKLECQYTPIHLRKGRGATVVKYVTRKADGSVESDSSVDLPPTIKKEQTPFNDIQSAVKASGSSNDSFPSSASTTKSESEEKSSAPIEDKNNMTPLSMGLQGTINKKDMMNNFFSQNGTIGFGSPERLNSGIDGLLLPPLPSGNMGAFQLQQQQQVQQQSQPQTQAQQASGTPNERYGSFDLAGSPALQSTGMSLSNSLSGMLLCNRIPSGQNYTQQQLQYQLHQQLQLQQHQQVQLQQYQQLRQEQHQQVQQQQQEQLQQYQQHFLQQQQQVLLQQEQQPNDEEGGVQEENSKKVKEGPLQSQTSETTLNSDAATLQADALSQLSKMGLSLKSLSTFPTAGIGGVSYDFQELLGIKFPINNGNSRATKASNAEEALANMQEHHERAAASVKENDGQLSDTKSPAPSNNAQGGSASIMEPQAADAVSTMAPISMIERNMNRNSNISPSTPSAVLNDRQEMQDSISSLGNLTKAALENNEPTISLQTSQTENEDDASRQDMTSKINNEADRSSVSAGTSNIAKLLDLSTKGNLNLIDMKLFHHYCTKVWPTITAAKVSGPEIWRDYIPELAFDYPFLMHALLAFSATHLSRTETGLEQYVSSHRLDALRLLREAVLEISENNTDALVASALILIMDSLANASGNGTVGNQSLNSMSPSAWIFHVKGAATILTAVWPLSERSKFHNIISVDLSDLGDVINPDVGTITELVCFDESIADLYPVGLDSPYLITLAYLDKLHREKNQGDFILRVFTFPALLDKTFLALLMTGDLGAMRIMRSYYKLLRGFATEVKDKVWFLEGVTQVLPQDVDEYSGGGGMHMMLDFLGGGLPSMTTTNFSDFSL
# Assay: PBM E-score (8-mer binding enrichment) (E-score (-0.5 to 0.5)); higher = stronger / more preferred TF binding
# Details: protein concentration: 200 nM; construct: GST-full length
# Method in brief: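 Yeast transcription factors, full-length or as DNA-binding domains, were expressed with a GST tag using PURExpress in vitro transcription/translation. At about 100-200 nM they were applied to universal all-10-mer Agilent arrays, double-stranded by primer extension on fresh or once-stripped slides. Fluorescent anti-GST detected bound protein, and masliner normalised the scans. E-scores for ungapped eight-base words, pooled with reverse complements, came from the Universal PBM Analysis Suite.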
row,Sequence,PBM E-score
1,CGTTCATC,0.353
2,GAGTTCTA,-0.141
3,ACGAGATA,0.355
4,CATCGTCA,-0.163
5,CTCGCATA,0.363
6,AGTCGAGC,-0.152
7,GAGAGGGA,-0.272
8,AAAGCGAG,0.217
9,CTGTACAA,0.0214
10,AGTGAACT,-0.117
11,ACGTTTAA,0.407
12,GAAAGCCA,-0.231
13,AACGATGG,0.391
14,GCGAACGC,0.158
15,AGAGGCAC,-0.00593
16,GCCTCGGA,0.135
17,AACGAGCC,0.449
18,CATATACA,0.05
19,ACCGTCGA,-0.191
20,TCGTTTCA,0.406
21,CGGGTACG,0.43
22,GCCTCGAA,0.00343
23,AATACGTC,0.0421
24,TCGGTGCA,-0.104
25,AAGGTACC,-0.0716

row,Sequence,PBM E-score
1,GTGGGCTA,-0.128
2,GCGTTTCC,0.0493
3,GGAACGAA,0.464
4,AGTTTAAC,0.174
5,GGAAACAA,-0.0508
6,GTCTCGTA,0.456
7,GTTAGCCA,-0.0759
8,AACATCAT,-0.094
9,TAGCTAAA,0.119
10,CACGAGCG,0.17
11,ATCCAGCG,-0.0436
12,CTACGATC,0.288
13,CAAGACAA,-0.0401
14,GGGTTTAC,0.144
15,GCCCCGCC,0.112
16,AACCGTAC,0.311
17,CTTCACGC,0.0017
18,CCGAGCCG,0.106
19,GTAAAGCA,0.223
20,CTCGCTGA,-0.136
21,GCTTCGGA,0.102
22,CCGGGCTA,-0.18
23,ATGTGAAT,0.12
24,ACCTCGTG,0.2
25,AAGATGGG,-0.219

row,Sequence,PBM E-score
1,ACGATACT,0.313
2,TTACGGAA,0.258
3,CTGAACGC,0.121
4,CTGTTAGC,-0.142
5,CGTACACG,0.423
6,GGCAATCA,-0.196
7,TCTTGAAA,0.0803
8,AATTAACG,0.272
9,ACCGCTAC,0.14
10,GAACGATC,0.429
11,AAGCTCAC,-0.0662
12,CTGTTTAC,0.142
13,GGCGTACA,0.269
14,ATACGGAA,0.372
15,GACGATAA,0.111
16,ATATACCG,0.194
17,AAGGTTAT,-0.0588
18,GGCGTCCA,-0.398
19,CACAGGCG,-0.208
20,TAAACGCA,0.399
21,CAACCAGC,-0.203
22,AAACGGAC,0.337
23,ATCGTTAC,0.264
24,AGCGATCA,0.11
25,AGGTTCGG,0.022

row,Sequence,PBM E-score
1,ATGTACTG,-0.177
2,CCTACGAG,0.341
3,AGTTTTCA,-0.0402
4,AAACGAGC,0.489
5,CGACACAG,0.122
6,GGCCTCTA,-0.0932
7,CTTACAGC,-0.0579
8,GCGTAAAC,0.352
9,GGTTGGGA,-0.0786
10,AACGAGAC,0.437
11,AGCGTATC,0.166
12,CCTCAGCA,-0.21
13,CGTACCGC,0.416
14,GTGTTCAA,-0.00045
15,AGCGACAT,0.177
16,GAAACGGA,0.199
17,ATGTCTCA,-0.192
18,AGCGTATA,0.444
19,CGTATACA,0.474
20,GTCGCTAA,0.271
21,ACCGTAAA,0.368
22,CAACTTCA,-0.0217
23,CCGTATGC,0.356
24,AGTATAGA,0.137
25,ACGTCGTA,0.458

row,Sequence,PBM E-score
1,GCAAACGC,0.25
2,AGGACACT,-0.364
3,TGTAGGAA,-0.0273
4,AAAGAATA,0.091
5,GTAACGAC,0.326
6,TCTCGTCA,-0.0265
7,ACATACGT,0.239
8,ATACGTAC,0.339
9,CGACCAGA,0.0386
10,CTCGCCCA,-0.102
11,CTATACTC,0.0215
12,ACATAGTG,-0.128
13,AGTTTGGC,-0.015
14,AAATACTC,-0.0601
15,ACGCGAGG,0.219
16,CCGAGCCA,-0.0165
17,CTCTCGTC,0.0223
18,ATCTGGTA,0.044
19,AAAGGATC,-0.127
20,CTTCGTCC,-0.316
21,CATCGTAA,0.389
22,TAATCTCA,-0.058
23,AGTTGATA,-0.0653
24,TAGAACGA,0.383
25,ATCAGTGC,-0.0682

row,Sequence,PBM E-score
1,CTAAATTC,0.0497
2,GTACGATA,0.445
3,CTGAACTA,-0.104
4,AATTCGTA,0.433
5,CTGCAGAC,-0.0383
6,CAAGTAAA,0.0181
7,ATACGAAA,0.47
8,ACATTTTA,0.187
9,GGGTTACC,0.0304
10,CTACGGCA,0.0153
11,CGTTTACA,0.441
12,AATCGTAG,0.241
13,TAAACGTA,0.407
14,CACTAGCC,-0.0426
15,GGGTATAA,-0.0582
16,GTGTCGCA,0.0927
17,TGAACTCA,-0.00504
18,ATGACTCA,0.029
19,TCTACGAA,0.335
20,GCGTACAA,0.324
21,ACGAGTAG,0.368
22,AGCGAGAG,0.229
23,AGTTTAAG,0.0878
24,CCCTGCGC,-0.276
25,AGTTTAGC,0.00286

row,Sequence,PBM E-score
1,GTCGTAGA,0.386
2,CAGAGACA,-0.356
3,AGCTTGAT,-0.129
4,AAGAGTAG,-0.128
5,ATTTCGTA,0.431
6,AGAACGAA,0.376
7,TGTATAAA,0.156
8,ACGCTGGA,0.0743
9,GTCGTTCA,0.467
10,GCAAGCGA,0.174
11,AAGAGGCT,-0.257
12,ATCGGTCG,0.197
13,CCTATGGC,-0.195
14,CGTATAAG,0.481
15,CGTCGAAC,0.0511
16,GCGTACGA,0.448
17,TTATCCAA,0.0246
18,CCAACGAG,0.091
19,GCTTACGA,0.421
20,GCAATTAC,-0.0538
21,CTTTCGGA,-0.11
22,CAGTACGG,0.257
23,AACGACGC,0.442
24,CGCAAACG,0.412
25,ATCTATAC,0.287

row,Sequence,PBM E-score
1,CCAACCCA,-0.236
2,CATGGCTC,-0.0993
3,CGTATGCA,0.377
4,ATATACTC,-0.0113
5,AACCGAGC,0.325
6,CAGGAACC,-0.161
7,GTCGCTTA,0.396
8,AAACGGAG,0.34
9,GAGGTAGA,-0.0305
10,AACATACT,0.0309
11,CGTAAAAA,0.404
12,AGTTGGCA,0.0278
13,AAAAAACG,0.186
14,GACGAGGC,0.0687
15,ATTCGTAC,0.452
16,AGCGTACC,0.212
17,CCTTTACC,-0.191
18,CCGTTCCC,0.385
19,AGTTTAAA,0.11
20,TGTTAGAA,-0.177
21,ACGAACGT,0.32
22,GTTAACTA,0.157
23,CTCCCACC,-0.0368
24,CCTTGGAC,-0.0581
25,CACGATGC,0.0841

row,Sequence,PBM E-score
1,CTCGGCGC,0.069
2,CCTGGCAA,-0.125
3,TATTCACA,0.101
4,CCGTATCG,0.319
5,ATGCTGAA,-0.151
6,ATTCCATC,0.0445
7,CTACAAGA,-0.194
8,CGTACGCA,0.345
9,CCTCAGTA,-0.0614
10,GGTATGAC,-0.204
11,ATTTCTAA,-0.105
12,GAACGACC,0.429
13,GAGTACAA,-0.0557
14,ACGACGTA,0.413
15,CACCTAGG,-0.103
16,CGTTCAGA,0.372
17,CCTCGTCG,0.195
18,GGTATGCA,-0.00862
19,AAGTCGTC,0.121
